The structures appear in SMILES notation.

A short description of the test: probe aInhba binding on compound microarray – biochemical, small-molecule microarray, 635/667 nm fluorescence, primary screen (AID 1148).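 Note: score merges 667nm spot fluorescence with signal-to-noise for antibody binding to printed compounds.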 Conditions: higher = more signal.
Regarding `COC(=O)CC=C[C@@H](C)[C@@H](C=NOC(C)CN1CCCCc2nc(C)c(C)cc21)OC` (some centres not stated), the composite z-score was -0.239.
Under `CCOC(=O)[C@H](CC(C)C)NC(=O)CCC1CC(OC(=O)NCc2ccc3c(c2)OCO3)CC2(CCCC(COC(=O)NCCc3ccc(Cl)cc3)O2)O1` (some centres not stated) stands -0.089.
Regarding `CC(CCN1CCc2nc(-c3ccccc3)c(-c3ccccc3)cc2C1)=NO[C@H](C)c1cn([C@H](CO)Cc2ccccc2)nn1`, the composite z-score was -0.0494.
Consider `CC(CCC(=O)OC[C@H]1O[C@H](C#Cc2ccccc2)C=C[C@@H]1Oc1ccc(C)cc1)=NO[C@H](C)c1cn([C@@H]2COC[C@H]2O)nn1`, for which the composite z-score was -0.101.
For `CC(CCN1CCc2nc(-c3ccccc3)c(-c3ccccc3)cc2C1)=NOC(C)CN1CCCc2nc(C)c(C)cc21` (configuration not stated) the value was 0.0785; for `CCC1=NOC(CCC2CC(OC(=O)NCc3cccc4c3OCO4)CC3(CCCC(COC(=O)NCCc4ccc(Cl)cc4)O3)O2)C1` (configuration not stated), -0.0963; for `CCOC(=O)CCN1C(=O)[C@H]2[C@@H]3C(=CC[C@H]2C1=O)C(=O)[C@H]1O[C@H]1[C@H]3O`, -0.253.
Take `CON=C(C)CCC(=O)OC[C@H]1O[C@H](C#Cc2ccccc2)C=C[C@@H]1Oc1ccc(C)cc1`: the composite z-score is -0.016.
`Cc1cc2c(nc1C)CCCCN2CC(O)CN1CCCc2nc(-c3ccc(Br)cc3)ccc21` (configuration not stated) came in with a composite z-score of 0.0541.
Under `COC(=O)[C@H](C)NC(=O)CCC1CC(OC(=O)NCc2cccc3ccccc23)CC2(CCCC(COC(=O)NCCc3ccccc3OC)O2)O1` (some centres not stated) stands -0.0361.
For `CC#CCOCCC=C1c2ccccc2[C@@H](OC)[C@@H]1C` the value was -0.122.
With `CCO[C@H](c1cc(OC)cc([N+](=O)[O-])c1OC)[C@H](C)[C@@H](OC)[C@H](C)C=CCC(=O)OC`, the composite z-score is -0.183.

Source of the values: PubChem BioAssay.
